Assay outcomes from PubChem.
Tau fluor cs: Counterscreen qHTS for Inhibitors of Tau Fibril Formation, Fluorescence Polarization; tau K18 P301L Alexa594 fluorescence, heparin fibrillization; Potency, µM (series often up to 57.7 µM), inactives show top-dose activity change, negative = decrease; 0.93% of 280,000 active; also: nearly all actives have a fitted effect of over 55% in size
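Human K18 P301L tau (15 uM unlabeled plus 0.24 uM Alexa 594-labeled, final) in 100 mM sodium acetate pH 7 was mixed with compound and 20 uM heparin and incubated 6 hr at 37 C.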
Tau fibril ThT: qHTS for Inhibitors of Tau Fibril Formation, Thioflavin T Binding. 2.1% of 270,000 active. Potency, µM (top dose mostly 57.4 µM), without a hit: at the top dose activity, negative = inhibition, hits mostly inhibitors. recombinant tau K18 P301L (four-repeat tau fragment), heparin-induced fibrillization, ThT fluorescence. Microtubule-associated protein tau (Homo sapiens), P10636; also: nearly all actives have a fitted effect of over 55% in size
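Heparin-induced (20 uM) aggregation of recombinant human K18 P301L tau, 15 uM unlabeled with 0.24 uM labeled, pH 7 acetate buffer, 6 hr at 37 C with compound. Fibrils quantified by 30 uM ThT fluorescence after 1 hr ambient incubation.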
Tau FP inhib: qHTS for Inhibitors of Tau Fibril Formation, Fluorescence Polarization | Microtubule-associated protein tau (Homo sapiens), P10636 | K18 P301L tau heparin fibrillization, Alexa594 FP, 6 h | Potency, µM (highest dose often 57.7 µM), inactives show at the highest dose activity, negative = inhibition, hits mostly inhibitors | 0.39% of 280,000 active; also: nearly all actives have a fitted effect of over 55% in size
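Human K18 P301L fragment (15 uM unlabeled plus 0.24 uM Alexa 594-labeled) in 100 mM sodium acetate pH 7 with compound, aggregation induced by 20 uM heparin for 6 hr at 37 C. ThT (30 uM) added for 1 hr, then Alexa 594 FP read.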
NPSR antag: qHTS Assay for Antagonists of the Neuropeptide S Receptor: cAMP Signal Transduction | Q6W5P4 | CHO-NPSR cells, cAMP TR-FRET, antagonist mode | Potency, µM (series often up to 38.3 µM), inactives show top-dose activity change, negative = inhibition, usual class: inhibitors | 1% of 220,000 active; also: nearly all actives have a fitted effect of over 50% in size
Target sequence (Q6W5P4 whole entry, looked up): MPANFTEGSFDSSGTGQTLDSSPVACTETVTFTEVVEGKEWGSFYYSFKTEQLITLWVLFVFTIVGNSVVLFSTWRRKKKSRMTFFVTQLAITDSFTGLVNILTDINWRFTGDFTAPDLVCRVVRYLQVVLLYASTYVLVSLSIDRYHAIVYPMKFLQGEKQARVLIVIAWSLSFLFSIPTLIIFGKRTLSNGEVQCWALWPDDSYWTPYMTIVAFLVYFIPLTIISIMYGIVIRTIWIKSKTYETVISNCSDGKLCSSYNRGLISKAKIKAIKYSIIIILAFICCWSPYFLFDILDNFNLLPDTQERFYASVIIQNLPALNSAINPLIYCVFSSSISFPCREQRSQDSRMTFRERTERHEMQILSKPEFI
ALDH1A1 inh: qHTS Assay for Inhibitors of Aldehyde Dehydrogenase 1 (ALDH1A1) | Aldehyde dehydrogenase 1A1 (Homo sapiens), P00352 | Potency, µM (doses to about 75.3 µM), inactives show at the highest dose activity, negative = inhibition, actives largely listed as inhibitors | 7.3% of 220,000 active | Purified ALDH1A1, NADH fluorescence, propionaldehyde substrate; active = well fitted inhibition curve with a large enough effect, not every such curve was filed as active; inconclusive = small, poorly fitted or top-dose-only effect, or another doubt; inactive = no such curve, though single readings can be large or run the other way;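 also: plate controls were no enzyme wells and a reference inhibitor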
HPGD inh: qHTS Assay for Inhibitors of HPGD (15-Hydroxyprostaglandin Dehydrogenase); 15-hydroxyprostaglandin dehydrogenase [NAD(+)] (Homo sapiens), P15428; purified HPGD, NADH fluorescence kinetic, PGE2 substrate; Potency, µM, without a hit: at the top dose activity change, negative = inhibition, actives largely listed as inhibitors; 4.3% of 150,000 active; active = well fitted inhibition curve with a large enough effect, not every such curve was filed as active; inconclusive = small, poorly fitted or top-dose-only effect, or another doubt; inactive = no such curve, though single readings can be large or run the other way
Target sequence (P15428 whole entry, looked up): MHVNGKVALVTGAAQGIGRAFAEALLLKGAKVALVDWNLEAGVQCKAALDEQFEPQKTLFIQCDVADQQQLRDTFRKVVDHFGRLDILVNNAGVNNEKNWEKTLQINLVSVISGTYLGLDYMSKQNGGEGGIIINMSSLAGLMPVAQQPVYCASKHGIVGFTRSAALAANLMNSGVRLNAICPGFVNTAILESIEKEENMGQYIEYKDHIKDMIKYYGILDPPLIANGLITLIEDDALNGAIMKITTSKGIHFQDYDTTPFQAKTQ
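20 nM HPGD preincubated 15 min at room temperature with compound in 50 mM Tris-HCl pH 8, 0.01% Tween 20. Started with 1 mM NAD+ and 30 uM prostaglandin E2; NADH fluorescence (360/450 nm) read 5 times over 30-s intervals, last minus first.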
* = called active by the depositor; [ ] = remark or other dose. In the library only some 9.5% were active in any assay of this set; here they are far more common. Unless noted, calls follow the shape of the dose curve; as a rule, active = well fitted curve in the direction sought with a large enough effect; inconclusive = small, poorly fitted or top-dose-only effect, or another doubt; inactive = no such curve, though single readings can be large; an effect the other way counts as inactive or inconclusive. Unless noted, % is scaled to controls: 0 for no effect and ±100 for the full control effect; potency is read from the fitted curve at half-maximal effect.

How did Cc1ccccc1-c1nn(-c2ccc(F)cc2F)cc1CNC1CC1 do in these assays?
Tau fluor cs: 0%; Tau fibril ThT: -4%; Tau FP inhib: -8%; NPSR antag: 11%; ALDH1A1 inh: -18%

How did Cc1ccccc1-n1ncc2c(SCC(=O)N3c4ccccc4CC3C)ncnc21 (stereo unspecified) do in these assays?
Tau fluor cs: -12%; Tau fibril ThT: -17%; Tau FP inhib: -2%; NPSR antag: inconclusive; ALDH1A1 inh: 14µM*; HPGD inh: 3%

What do the screens show for `COc1cccc(NC(=O)N2CCN(c3nnnn3-c3ccccc3)CC2)c1`?
Tau fluor cs: -5%; Tau fibril ThT: -4%; Tau FP inhib: 1%; NPSR antag: -12%; ALDH1A1 inh: 6.3µM*

How did CN1CCN([C@@H](c2ccccc2)c2ccc(Cl)cc2)CC1 do in these assays?
ALDH1A1 inh: 5%[20.9 µM]; HPGD inh: -3%

What do the screens show for `CSC1=NCCN1C(=O)c1ccc2c(c1)OCO2`?
Tau fluor cs: -5%; Tau fibril ThT: -1%; Tau FP inhib: -3%; NPSR antag: -5%[46.1 µM]; ALDH1A1 inh: 11µM*

How did O=c1cc(CN2CCN(c3ccccc3F)CC2)c2cc(O)c(-c3ccccc3)cc2o1 do in these assays?
Tau fluor cs: -16%; Tau fibril ThT: -10%; Tau FP inhib: -12%; NPSR antag: -13%; ALDH1A1 inh: 28µM*; HPGD inh: -23%

How did CN1[C@H](Cc2ccccc2)C=C[C@]1(C)C(=O)NCC1CC1 do in these assays?
Tau fluor cs: -15%; Tau fibril ThT: inconclusive; Tau FP inhib: -1%; ALDH1A1 inh: 28µM*; HPGD inh: -19%

How did O=C(Nc1cc(Cl)cc(Cl)c1)c1ccc(F)c(S(=O)(=O)NC2CCCC2)c1 do in these assays?
Tau fluor cs: inconclusive; Tau fibril ThT: 1%; Tau FP inhib: 10µM*

What do the screens show for `O=C(NC(=S)NCCC1=CCCCC1)c1ccc(Br)o1`?
Tau fluor cs: -10%; Tau fibril ThT: -12%; Tau FP inhib: 6%; NPSR antag: -39%; ALDH1A1 inh: inconclusive

Results for CCOC(=O)c1c(NC(=S)NCC2CCCO2)sc(C)c1C (stereo unspecified) ?
Tau fluor cs: -25%; Tau fibril ThT: -12%; Tau FP inhib: -5%; NPSR antag: -28%; ALDH1A1 inh: 18µM*

What do the screens show for `CCOC(=O)C1=C(c2ccccc2)NC(=S)NC1c1ccc(Cl)c([N+](=O)[O-])c1` (stereo unspecified)?
Tau fluor cs: -19%; Tau fibril ThT: inconclusive; Tau FP inhib: 7%; NPSR antag: -34%; ALDH1A1 inh: 0.71µM*; HPGD inh: -24%

Results for CC(C)(C)c1ccc(C(=O)Nc2ccc(C=C(C#N)C#N)cc2)cc1 ?
Tau fluor cs: -9%; Tau fibril ThT: inconclusive; Tau FP inhib: inconclusive; NPSR antag: -46%; ALDH1A1 inh: 4µM*; HPGD inh: -16%

What do the screens show for `O=C(N/N=C/c1ccc[nH]1)c1cc(-c2cccs2)nc2ccccc12`?
Tau fluor cs: inconclusive; Tau fibril ThT: inconclusive; Tau FP inhib: 2%; NPSR antag: -13%; ALDH1A1 inh: 16µM*

How did O=C(NC(=S)Nc1ccc(CN2CCOCC2)cc1)c1cccc([N+](=O)[O-])c1 do in these assays?
Tau fluor cs: -13%; Tau fibril ThT: -8%; Tau FP inhib: 0%; NPSR antag: 11%; ALDH1A1 inh: 13µM*; HPGD inh: -28%

How did O=C(O)c1ccccc1C(=O)c1ccc(N2CCCC2)c([N+](=O)[O-])c1 do in these assays?
Tau fluor cs: 7%; Tau fibril ThT: -12%; Tau FP inhib: 3%; NPSR antag: 0%; ALDH1A1 inh: 0%

How did CCOC(=O)c1cc(CC)sc1/N=C/C1C(=O)CC(C)(C)CC1=O do in these assays?
Tau fluor cs: -11%; Tau fibril ThT: -7%; Tau FP inhib: -7%; NPSR antag: 20%; ALDH1A1 inh: 11µM*; HPGD inh: -4%

Results for CCOc1ccc(/C(C)=N/N2C(=O)C(CC(=O)Nc3ccc(OC)cc3[N+](=O)[O-])SC2=Nc2cccc(C)c2C)cc1 (stereo unspecified) ?
Tau fluor cs: 0%; Tau fibril ThT: 3%; Tau FP inhib: 2%; NPSR antag: -7%; ALDH1A1 inh: 14µM*; HPGD inh: inconclusive

Results for COCC(=O)N1CCC2(CCCN(Cc3ccccc3)C2)CC1 ?
ALDH1A1 inh: 3%; HPGD inh: 0%

What do the screens show for `COc1ccccc1-c1n[nH]c(=S)n1N`?
Tau fluor cs: -7%; Tau fibril ThT: -6%; Tau FP inhib: -2%; NPSR antag: 14%; ALDH1A1 inh: 5%

Results for CO[C@@H](CCO)C[C@H]1O[C@H](C(=O)OC(C)C)CC[C@@H]1C ?
Tau fluor cs: 3%; Tau fibril ThT: 5%; Tau FP inhib: inconclusive; ALDH1A1 inh: 16%; HPGD inh: -11%

Results for COc1ccc(C(=O)c2cn(CC(=O)Nc3ccc4c(c3)OCCO4)c3ccc(OC)cc3c2=O)cc1 ?
Tau fluor cs: -19%; Tau fibril ThT: 10%; Tau FP inhib: 12%

How did Cn1nnnc1SCCNCc1cc(Cl)ccc1OCc1ccccc1 do in these assays?
Tau fluor cs: -2%; Tau fibril ThT: -14%; Tau FP inhib: 5%; NPSR antag: 8%; ALDH1A1 inh: 13µM*; HPGD inh: -4%

How did COc1ccccc1-c1cc(C(=O)Nc2cc(Cl)ccc2O)no1 do in these assays?
Tau fluor cs: 7.9µM*[quencher]; Tau fibril ThT: -2%; Tau FP inhib: -11%

How did O=C(COC(=O)Cn1cnc2ccccc21)Nc1ccc2c(c1)C(=O)c1ccccc1C2=O do in these assays?
Tau fluor cs: 6%; Tau fibril ThT: 10%; Tau FP inhib: 7%; NPSR antag: 10%; ALDH1A1 inh: 0.63µM*; HPGD inh: -26%

Results for COc1ccc(CNC(=O)CCc2c(C)nc3c(c2C)c(=O)n(C)c(=O)n3C)cc1 ?
Tau fluor cs: -7%; Tau fibril ThT: -6%; Tau FP inhib: -6%

What do the screens show for `CCNc1nc(SC(C)C(=O)OC)nc(N2CCOCC2)n1` (stereo unspecified)?
Tau fluor cs: -1%; Tau fibril ThT: -4%; Tau FP inhib: 4%; NPSR antag: -5%[46.1 µM]; ALDH1A1 inh: 19µM*; HPGD inh: -10%
